The text below walks through data of ChEMBL document CHEMBL3988442, “University of Dundee, Small-Polar-MMV Screening Library” (2021).

For some of these results: Entries with a potency or affinity are not part of this list.

What all share (parameters): scale not given: direction of the effect not stated beside the values
The target in assay [1] is Protein translocase subunit SecA (Escherichia coli (strain K12)) (UniProt P10408). Description: Assay to Identify E. coli SecA ATPase Inhibitors. The assay is classed as functional. Particulars: 30 µM.
Sequence of Protein translocase subunit SecA (Escherichia coli (strain K12)) (P10408 whole entry): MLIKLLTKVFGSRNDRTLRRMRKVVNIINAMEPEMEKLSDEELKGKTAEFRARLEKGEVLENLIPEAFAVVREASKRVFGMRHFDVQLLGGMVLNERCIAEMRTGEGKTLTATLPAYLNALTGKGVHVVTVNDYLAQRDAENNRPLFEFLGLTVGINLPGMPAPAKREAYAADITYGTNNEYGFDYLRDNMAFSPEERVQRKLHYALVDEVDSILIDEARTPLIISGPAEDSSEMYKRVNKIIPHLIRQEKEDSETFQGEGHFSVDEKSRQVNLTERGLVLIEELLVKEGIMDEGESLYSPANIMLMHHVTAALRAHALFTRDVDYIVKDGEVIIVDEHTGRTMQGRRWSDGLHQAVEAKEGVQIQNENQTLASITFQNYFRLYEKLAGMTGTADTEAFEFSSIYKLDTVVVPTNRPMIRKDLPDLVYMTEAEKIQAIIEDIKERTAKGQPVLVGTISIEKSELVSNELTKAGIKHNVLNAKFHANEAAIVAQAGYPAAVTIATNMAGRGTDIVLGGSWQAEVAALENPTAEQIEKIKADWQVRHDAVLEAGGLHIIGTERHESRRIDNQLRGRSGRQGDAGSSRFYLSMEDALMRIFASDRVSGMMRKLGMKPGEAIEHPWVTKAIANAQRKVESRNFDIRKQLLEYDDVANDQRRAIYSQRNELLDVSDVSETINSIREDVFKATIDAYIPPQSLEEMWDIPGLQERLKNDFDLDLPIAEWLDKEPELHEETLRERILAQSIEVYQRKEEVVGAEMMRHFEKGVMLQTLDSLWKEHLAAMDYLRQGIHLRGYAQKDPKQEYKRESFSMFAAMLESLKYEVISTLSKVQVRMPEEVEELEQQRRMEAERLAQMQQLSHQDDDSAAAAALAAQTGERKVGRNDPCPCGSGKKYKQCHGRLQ
For assay [2], the target named is T1, Ubiquitin-activating enzyme e1, putative (Leishmania donovani (strain BPK282A1)) (UniProt E9BSI1).
T1 sequence (whole entry): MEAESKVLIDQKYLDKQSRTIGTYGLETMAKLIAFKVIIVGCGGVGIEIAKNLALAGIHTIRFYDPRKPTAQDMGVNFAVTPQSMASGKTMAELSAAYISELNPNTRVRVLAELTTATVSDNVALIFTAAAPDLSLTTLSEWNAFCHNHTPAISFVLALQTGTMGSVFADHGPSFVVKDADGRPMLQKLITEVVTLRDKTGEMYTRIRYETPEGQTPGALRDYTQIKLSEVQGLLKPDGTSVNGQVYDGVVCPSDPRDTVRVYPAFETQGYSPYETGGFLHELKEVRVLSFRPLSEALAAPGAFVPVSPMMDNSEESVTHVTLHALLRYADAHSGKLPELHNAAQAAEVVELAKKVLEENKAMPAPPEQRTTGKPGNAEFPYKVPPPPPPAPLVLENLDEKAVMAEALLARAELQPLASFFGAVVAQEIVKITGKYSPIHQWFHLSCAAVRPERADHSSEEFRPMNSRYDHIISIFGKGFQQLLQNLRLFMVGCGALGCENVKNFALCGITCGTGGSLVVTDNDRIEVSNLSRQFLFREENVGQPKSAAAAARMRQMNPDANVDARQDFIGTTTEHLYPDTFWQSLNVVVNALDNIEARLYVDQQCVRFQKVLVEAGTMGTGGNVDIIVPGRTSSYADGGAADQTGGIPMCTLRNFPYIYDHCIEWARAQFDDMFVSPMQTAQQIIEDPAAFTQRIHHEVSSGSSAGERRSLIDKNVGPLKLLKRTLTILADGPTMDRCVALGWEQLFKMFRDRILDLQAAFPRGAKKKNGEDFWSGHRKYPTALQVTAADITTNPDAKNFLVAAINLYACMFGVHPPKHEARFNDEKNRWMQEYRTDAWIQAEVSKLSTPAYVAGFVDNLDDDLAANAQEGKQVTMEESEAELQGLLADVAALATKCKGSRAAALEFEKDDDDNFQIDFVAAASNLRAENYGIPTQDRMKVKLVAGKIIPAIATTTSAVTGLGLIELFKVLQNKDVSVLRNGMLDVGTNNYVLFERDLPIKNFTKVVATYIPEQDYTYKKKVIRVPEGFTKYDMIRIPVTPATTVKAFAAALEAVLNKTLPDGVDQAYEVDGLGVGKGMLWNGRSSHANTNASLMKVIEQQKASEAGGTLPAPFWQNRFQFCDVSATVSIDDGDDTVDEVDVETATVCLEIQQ
As to the kind of experiment: Leishmania donovani Ubiquitin Activating Enzyme (LdE1). As to conditions: 30 µM. The assay is classed as functional.

In assay [3] the target is AMP-activated protein kinase, AMPK (Homo sapiens) (UniProt P54646+O43741+P54619+Q9UGJ0+Q9Y478+Q13131+Q9UGI9). Description: AMP-dependent Kinase enzyme assay. An in vitro enzyme assay that detects ADP turnover that is directly proportional to AMPK activity. This uses naive AMPK that is activated during the assay with MK-8722. The assay is classed as functional. As to conditions: 30 µM.

Assay [4] has as its target Sialic acid-binding Ig-like lectin 9 (Homo sapiens) (UniProt Q9Y336). As to the kind of experiment: Hs-Siglec9 ALPHAscreen SOP 20170721. Particulars: 10 µM.
For a further assay, the system named is Trypanosoma cruzi. As to the kind of experiment: Trypanosoma cruzi phosphomannomutase and mannose-1-phosphate guanylyltransferase assay. The assay is classed as functional. As to conditions: 10 µM.
In assay [5] the target is T2, Arginase-2, mitochondrial (Homo sapiens) (UniProt P78540).
T2 sequence (whole entry): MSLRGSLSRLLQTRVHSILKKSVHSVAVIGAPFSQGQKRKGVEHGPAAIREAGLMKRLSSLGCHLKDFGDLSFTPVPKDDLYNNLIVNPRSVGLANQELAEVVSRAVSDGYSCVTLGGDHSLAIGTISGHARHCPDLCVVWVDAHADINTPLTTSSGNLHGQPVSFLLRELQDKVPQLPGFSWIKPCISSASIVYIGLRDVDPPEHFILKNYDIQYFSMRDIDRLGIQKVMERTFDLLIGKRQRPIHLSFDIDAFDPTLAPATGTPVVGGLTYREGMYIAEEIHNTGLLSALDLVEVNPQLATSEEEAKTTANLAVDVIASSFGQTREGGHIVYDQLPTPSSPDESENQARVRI
As to the kind of experiment: in vitro enzyme assay to detect the production of urea directly proportional to the activity of Arginase II. Further: in the data most compounds retested in dose-response had high values. Format: functional. As to conditions: 33.3 µM.

Assay [6] deals with T3, Proteasome subunit beta (Trypanosoma cruzi) (UniProt O96673).
T3 sequence (whole entry): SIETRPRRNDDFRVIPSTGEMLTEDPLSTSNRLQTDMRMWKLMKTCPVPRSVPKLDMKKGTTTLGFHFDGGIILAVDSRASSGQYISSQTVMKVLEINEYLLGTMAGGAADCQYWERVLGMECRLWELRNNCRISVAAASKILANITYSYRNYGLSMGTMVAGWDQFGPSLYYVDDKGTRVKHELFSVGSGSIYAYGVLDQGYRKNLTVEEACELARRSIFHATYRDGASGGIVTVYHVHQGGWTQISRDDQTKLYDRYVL
Description: Trypanosoma cruzi proteasome chymotrypsin-like activity (TcProtChymo) assay. Further: in the data most compounds retested in dose-response had high values. As to conditions: 9.37 µM. Format: functional.

The species named for a further assay is Homo sapiens. As to the kind of experiment: To identify inhibition of the IFN signalling (Jak-Stat) pathway via expression of an eGFP reporter gene under the control of an IFN-stimulated response element (ISRE) containing MxA promoter. As to conditions: 30 µM. The assay is classed as functional. (A reporter such as luciferase makes a cellular process visible.)

In assay [7] the target is T4, Tyrosyl-tRNA synthetase, putative (Trypanosoma cruzi (strain CL Brener)) (UniProt Q4DSP6).
T4 sequence (whole entry): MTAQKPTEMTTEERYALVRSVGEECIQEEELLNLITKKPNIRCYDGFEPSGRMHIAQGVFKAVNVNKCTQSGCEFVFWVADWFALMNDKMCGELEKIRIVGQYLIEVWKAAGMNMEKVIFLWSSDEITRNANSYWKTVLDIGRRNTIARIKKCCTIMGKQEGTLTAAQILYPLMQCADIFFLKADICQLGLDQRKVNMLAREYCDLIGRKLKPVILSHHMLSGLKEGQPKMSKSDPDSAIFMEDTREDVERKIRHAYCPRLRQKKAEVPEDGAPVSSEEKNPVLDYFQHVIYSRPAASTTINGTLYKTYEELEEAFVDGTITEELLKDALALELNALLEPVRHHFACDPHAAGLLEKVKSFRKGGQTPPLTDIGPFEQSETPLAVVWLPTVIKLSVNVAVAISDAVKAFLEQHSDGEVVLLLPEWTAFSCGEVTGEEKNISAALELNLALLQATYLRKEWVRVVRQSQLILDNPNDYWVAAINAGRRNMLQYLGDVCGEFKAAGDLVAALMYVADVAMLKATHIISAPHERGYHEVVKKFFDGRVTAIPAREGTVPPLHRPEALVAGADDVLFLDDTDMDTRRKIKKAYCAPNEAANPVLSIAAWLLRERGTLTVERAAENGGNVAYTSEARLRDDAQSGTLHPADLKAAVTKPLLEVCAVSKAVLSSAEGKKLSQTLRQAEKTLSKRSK
Description: Trypanosoma cruzi tyrosyl tRNA synthetase (TcYRS) _High Tyrosine SOP. Further: in the data most compounds retested in dose-response had high values. Format: functional. Particulars: 30 µM.

Assay [8] deals with T4, Tyrosyl-tRNA synthetase, putative (Trypanosoma cruzi (strain CL Brener)). Description: Trypanosoma cruzi tyrosyl tRNA synthetase (TcYRS) SOP. The assay is classed as functional. Particulars: 30 µM.
Assay [9] deals with Chromo domain-containing protein 1 (Saccharomyces cerevisiae (strain ATCC 204508 / S288c) (Baker's yeast)) (UniProt P32657). Description: ScCHD-1 Enzyme Inhibition Assay. Further: in the data most compounds retested in dose-response had high values. The assay is classed as functional. As to conditions: 30 µM.
Sequence of Chromo domain-containing protein 1 (Saccharomyces cerevisiae (strain ATCC 204508 / S288c) (Baker's yeast)) (P32657 whole entry, the tested form may be a part): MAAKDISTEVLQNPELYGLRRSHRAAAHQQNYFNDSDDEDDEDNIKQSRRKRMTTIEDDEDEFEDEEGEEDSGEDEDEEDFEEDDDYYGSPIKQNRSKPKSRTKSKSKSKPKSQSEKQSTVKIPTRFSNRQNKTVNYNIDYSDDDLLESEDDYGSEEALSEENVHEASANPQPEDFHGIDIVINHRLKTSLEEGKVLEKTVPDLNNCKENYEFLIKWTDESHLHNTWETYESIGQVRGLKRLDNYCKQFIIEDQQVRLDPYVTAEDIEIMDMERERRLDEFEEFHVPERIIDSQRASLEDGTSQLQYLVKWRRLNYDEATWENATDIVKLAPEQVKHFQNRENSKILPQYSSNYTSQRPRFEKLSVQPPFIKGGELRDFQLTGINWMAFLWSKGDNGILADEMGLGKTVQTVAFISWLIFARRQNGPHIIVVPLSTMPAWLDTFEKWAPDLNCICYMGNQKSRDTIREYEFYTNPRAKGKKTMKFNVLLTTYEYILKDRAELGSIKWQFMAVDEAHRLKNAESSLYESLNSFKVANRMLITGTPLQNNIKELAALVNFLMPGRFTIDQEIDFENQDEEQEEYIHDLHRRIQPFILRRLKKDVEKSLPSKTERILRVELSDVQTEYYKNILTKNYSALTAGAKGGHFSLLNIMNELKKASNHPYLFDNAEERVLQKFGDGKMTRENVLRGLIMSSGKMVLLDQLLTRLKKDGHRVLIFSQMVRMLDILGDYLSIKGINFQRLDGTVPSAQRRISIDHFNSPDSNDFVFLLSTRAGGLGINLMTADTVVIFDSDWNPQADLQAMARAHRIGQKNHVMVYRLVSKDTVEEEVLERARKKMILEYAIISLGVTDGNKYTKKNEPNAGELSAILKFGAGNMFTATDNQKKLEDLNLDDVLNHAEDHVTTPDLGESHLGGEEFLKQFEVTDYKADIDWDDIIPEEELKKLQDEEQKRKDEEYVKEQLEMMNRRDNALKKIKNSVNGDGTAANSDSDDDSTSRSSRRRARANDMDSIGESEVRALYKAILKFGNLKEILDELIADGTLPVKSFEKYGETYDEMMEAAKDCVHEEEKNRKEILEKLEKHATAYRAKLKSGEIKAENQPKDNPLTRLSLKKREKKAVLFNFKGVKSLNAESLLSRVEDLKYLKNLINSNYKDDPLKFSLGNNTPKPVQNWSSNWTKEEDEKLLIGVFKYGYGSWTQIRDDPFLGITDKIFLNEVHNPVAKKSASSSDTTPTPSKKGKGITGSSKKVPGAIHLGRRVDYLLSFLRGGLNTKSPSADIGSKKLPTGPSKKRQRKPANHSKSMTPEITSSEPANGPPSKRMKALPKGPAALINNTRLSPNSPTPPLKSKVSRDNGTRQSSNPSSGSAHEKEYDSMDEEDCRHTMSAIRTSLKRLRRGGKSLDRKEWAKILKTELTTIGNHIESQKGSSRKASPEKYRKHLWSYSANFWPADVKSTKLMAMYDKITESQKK

Sequence of Sialic acid-binding Ig-like lectin 9 (Homo sapiens) (Q9Y336 whole entry): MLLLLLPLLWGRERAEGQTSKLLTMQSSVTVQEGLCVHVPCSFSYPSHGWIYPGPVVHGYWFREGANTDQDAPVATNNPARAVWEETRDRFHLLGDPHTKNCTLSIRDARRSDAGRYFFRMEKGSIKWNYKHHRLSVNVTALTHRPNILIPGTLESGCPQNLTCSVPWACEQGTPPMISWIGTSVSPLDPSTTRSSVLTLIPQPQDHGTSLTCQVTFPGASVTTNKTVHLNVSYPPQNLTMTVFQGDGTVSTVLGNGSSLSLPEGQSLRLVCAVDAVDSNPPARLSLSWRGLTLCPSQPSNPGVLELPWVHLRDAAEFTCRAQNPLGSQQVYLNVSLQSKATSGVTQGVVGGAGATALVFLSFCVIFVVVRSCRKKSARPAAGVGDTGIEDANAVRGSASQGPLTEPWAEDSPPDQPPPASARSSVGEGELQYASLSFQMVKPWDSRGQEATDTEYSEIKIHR

In the case of `CCn1cc(NC(=O)C2CCN(CCOC(C)C)CC2)cn1`, the Percent Effect in [1] is -6.99%; in [2] it was 7.89%; in assay [3], -2.47%; in [4] it was -0.756%; with Trypanosoma cruzi it was -6.07%; in [5], -3.6%. Besides, the Percent Effect was found to be 3.98% in [6]; 6.54% in the assay filed under Homo sapiens; 2.46% in [7]; 3.7% in [8]; 0.215% in assay [9].

Turning to `Cc1ncsc1C(=O)NC1CCN(CCC(N)=O)CC1`, the Percent Effect is -5.32% in assay [1]; 15.6% in assay [2]; -3% in [3]; 11% in [4]; -2.62% with Trypanosoma cruzi; 0.356% in [5]. Moreover, the Percent Effect in assay [6] was 4.56%; in the assay listed under Homo sapiens it was 4.69%; in assay [7], 4.85%; in assay [8], 9.76%; in [9] it was -1.54%.

`CCn1nc(C)c2nc(C(C)C)nc(NCCOC)c21`: the Percent Effect is -4.55% in [1]; 6.67% in [2]; 7.63% in assay [3]; 3.6% in assay [4]; 2.36% with Trypanosoma cruzi; -4.4% in assay [5]. In addition, the Percent Effect is 15.5% in [6]; 19.2% in the assay filed under Homo sapiens; 5.29% in assay [7]; 12.8% in assay [8]; -9.33% in assay [9].

`CCC1=N[C@@]2(CC[C@@H]3CN(S(=O)(=O)CC)C[C@@H]32)C(=O)N1CC(C)C`: the Percent Effect in assay [1] was -2.87%; in assay [2] it was 2.6%; in assay [3] it was -1.61%; in assay [4] it was 11.1%; in the assay on Trypanosoma cruzi, -0.493%; in assay [5] it was -1.94%. Besides, the Percent Effect in [6] is 0.348%; in the assay listed under Homo sapiens it was 18.4%; in assay [7], 2.12%; in assay [8], 8.97%; in [9], -4.63%.

In the case of `CN1C(=O)C(C)(C)COc2cc(NS(=O)(=O)Cc3ccccc3)ccc21`, the Percent Effect is -1.91% in assay [1]; 16.4% in assay [2]; -12.8% in assay [3]; -8.62% in assay [4]; 3.72% with Trypanosoma cruzi; -2.73% in assay [5]. Further, the Percent Effect is 15.6% in [6]; 57.7% in the assay listed under Homo sapiens; 7.53% in [7]; 12.5% in assay [8]; -6.62% in assay [9].

Regarding `Cn1cc(-c2csc(CN3CCOCC3)n2)cn1`, the Percent Effect was 2.9% in assay [1]; 4.17% in assay [2]; -3.9% in assay [3]; 1.67% in [4]; 0.0972% in the assay on Trypanosoma cruzi; 8.39% in [5]. Also, the Percent Effect is 1.58% in assay [6]; -3.07% in the assay listed under Homo sapiens; -1.05% in [7]; 2.56% in assay [8]; -1.39% in assay [9].

Consider `CC(=O)N1CCn2c(C(=O)N(C)C)cnc2C1`, for which the Percent Effect in [1] is -2.73%; in assay [2] it was 5.33%; in [3], 9.01%; in [4], -0.782%; in the assay with Trypanosoma cruzi, -1.77%; in assay [5], -3.03%. Also, the Percent Effect in [6] is 1.32%; in the assay filed under Homo sapiens, 5.39%; in [7], 3.19%; in assay [8], 6.41%; in assay [9] it was -2.05%.

With `COc1ccc(CCC(=O)Nc2cccnc2N2CCCC2)cc1Br`, the Percent Effect was -6.14% in assay [1]; 8.11% in [2]; -7.1% in assay [3]; 0.341% in assay [4]; -5.57% in the assay on Trypanosoma cruzi; 2.81% in assay [5]. Also, the Percent Effect in assay [6] is 3.42%; in the assay listed under Homo sapiens, 13.8%; in [7], 5.42%; in assay [8], 6.17%; in assay [9], -2.84%.

As for `Cn1ccnc1CN1C[C@@H](CN2CCC(CO)CC2)[C@@H](CO)C1`, the Percent Effect was -7.42% in assay [1]; 5.41% in assay [2]; -7.54% in assay [3]; 7.63% in assay [4]; 6.37% in the assay on Trypanosoma cruzi; -1.43% in assay [5]. Also, the Percent Effect was 17.4% in [6]; 7.57% in the assay listed under Homo sapiens; 1.59% in assay [7]; 14.6% in assay [8]; -5.25% in assay [9].

For `Cc1cccc(-n2c(C)cc(C(=O)N3CCn4c(C)nnc4C3)c2C)c1`, the Percent Effect in assay [1] was -3.26%; in assay [2], 10.5%; in assay [3] it was -12.3%; in assay [4], 9.36%; in the assay with Trypanosoma cruzi, 2.15%; in assay [5], -3.6%. For the same molecule, the Percent Effect in assay [6] was 7.19%; in the assay filed under Homo sapiens, 3.33%; in assay [7], 11.3%; in [8], 16.1%; in assay [9], -0.518%.

On to `Cn1cc(CCC(=O)N2C[C@H]3CC[C@@H]2CN(Cc2ccccc2)C3)cn1`, for which the Percent Effect in [1] was -5.96%; in assay [2], 4.17%; in assay [3], 9.13%; in [4], -7.5%; in the assay with Trypanosoma cruzi, -1.07%; in assay [5], -3.53%. Also, the Percent Effect is 8.77% in assay [6]; -28.4% in the assay filed under Homo sapiens; 1.05% in assay [7]; 5.13% in assay [8]; -1.41% in assay [9].
